According to PubChem BioAssay AID1825 (The Scripps Research Institute Molecular Screening Center, 2009):
About 2,300 (0.79%) of roughly 290,000 compounds were called active. Cut-off read from the data, not from the text of the source: active = inhibition above about 22%; inactive = the rest. For the sample, actives were picked, then their nearest neighbours and some compounds at random.

Test: IEC-6 cell viability reduction – luminescence, cytotoxicity control for KLF5 inhibitor project, primary screen (AID 1825);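 note: 0% = plate median of test compound wells and 100% = cytotoxic reference compound wells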
Details: IEC-6 cytotoxicity, at 5 µM, stronger effect = higher value

Compound	inhibition
Cc1ccc(-c2csc(NC3OC(=O)c4ccccc43)n2)cc1 (stereo not drawn)	34.7% (active)
CC1CCCCN1S(=O)(=O)c1ccc(C(=O)Nc2nnc(-c3cccs3)o2)cc1 (stereo not drawn)	29.2% (active)
C=Cc1ccc(C(=O)N2CCCC(CCC(=O)N3CCN(c4ccccn4)CC3)C2)cc1 (stereo not drawn)	-8.1% (inactive)
O=c1cc(-c2ccccc2)[nH]c2cc(F)ccc12	80.7% (active)
CCC(=C/c1sc2ccc3ccccc3c2[n+]1C)/C=C1\Sc2ccc3ccccc3c2N1C	32.2% (active)
O=C(c1ccc(OC2CCN(Cc3ccccn3)CC2)cc1)N1CCCCCC1	-0.7% (inactive)
Cc1[nH]n(-c2ccccc2)c(=O)c1/C=N/NC(=O)c1ccoc1C	1.8% (inactive)
Cc1cc(C(C)(C)C)n2nc(C)c(-c3ccccc3)c2n1	0.2% (inactive)
CC1(C)Cc2cccc(OCC(=O)N3CCN(c4ccc([N+](=O)[O-])cc4)CC3)c2O1	4.2% (inactive)
Cc1nc2ccccc2c(=O)n1Cc1ccc([N+](=O)[O-])cc1	-1.7% (inactive)
COc1ccccc1N1CCN(C(=O)c2ccc(Cl)c(S(=O)(=O)N3CCCC3)c2)CC1	-2.9% (inactive)
COc1cc(N=Cc2c(O)c3ccccc3oc2=O)c(OC)cc1Cl	2.7% (inactive)
Cc1ccc(NS(=O)(=O)c2ccc(C(C)(C)C)cc2)cn1	-0.9% (inactive)
COc1ccc(C(=O)Nc2cc(C)c(NC(=O)c3ccccc3OC)cn2)cc1	-2.8% (inactive)
CSc1nc(N(C)NC(=O)c2cccc(C)c2)c2ccccc2n1	94.6% (active)
CC[n+]1cc(C)ccc1/C=C/c1ccc(N(C)C)cc1	38.6% (active)
Cc1ccc(-c2csc(NNC(=O)c3ccccc3)n2)cc1	-1.4% (inactive)
O=S(=O)(c1ccc(Br)cc1)n1ccc2ccccc21	3.2% (inactive)
COc1ccc(N2CCN(C(=O)[C@@H](NC(=O)c3cc(OC)cc(OC)c3)C(C)C)CC2)cc1	-4.9% (inactive)
COc1cc(Br)c(-c2sc(Nc3ccccc3)n[n+]2-c2ccccc2)cc1OC	-5.7% (inactive)
CCOc1ccc2nc(Nc3nc4ccc(NC(C)=O)cc4s3)sc2c1	-2.2% (inactive)
O=c1ccc2cc(S(=O)(=O)NCCCc3ccccc3)ccc2[nH]1	-3.7% (inactive)
Cc1ccccc1-c1nc(C#N)c(NCc2ccco2)o1	-5.6% (inactive)
Fc1cccc(CSc2nnc3ccc(-c4ccncc4)nn23)c1	-4% (inactive)
CC(=O)NC1=NN(C(C)=O)C(C)(CCS(=O)(=O)c2ccc(Cl)c(Cl)c2)S1 (stereo not drawn)	-1% (inactive)

Compound	inhibition
COc1ccc(NC(=O)/C(Cl)=C(/Cl)S(=O)Cc2ccc(C)cc2)cn1 (stereo not drawn)	99.6% (active)
Cc1ccc(NC(=O)Cn2nnc(C(=O)NCc3ccco3)c2N)c(C)c1	-1.1% (inactive)
Cc1cc(Cl)ccc1C(=O)C1CCCN(C(=O)c2nonc2C)C1 (stereo not drawn)	-1.1% (inactive)
COc1ccc(S(=O)(=O)Nc2ccc3c(c2)OCO3)cc1Cl	0.7% (inactive)
COc1ccccc1C(C)NC(=O)Cc1ccsc1 (stereo not drawn)	1.9% (inactive)
O=C1C(Cc2ccc(O)cc2)NC(=S)N1Cc1ccccc1 (stereo not drawn)	-3.3% (inactive)
Cc1cccc(NC(=O)c2sc(-c3ccccc3)nc2-c2ccc([N+](=O)[O-])cc2)c1	-10% (inactive)
Cc1ccc([N+](=O)[O-])cc1S(=O)(=O)N1CCCN(C)CC1	3.1% (inactive)
COc1cc2c(cc1O)[C@H](Cc1ccc(Oc3cc(C[C@@H]4NCCc5cc(OC)c(O)cc54)ccc3O)cc1)NCC2	1.5% (inactive)
CCN1/C(=C\c2ccc3ccccc3[n+]2CC)Sc2cc(C)ccc21	54.6% (active)
Cc1cc(C(=O)NC2CCCc3c2cnn3-c2cccc(C)c2C)c(C)o1 (stereo not drawn)	4.8% (inactive)
CC(C)C(=O)NCC(c1cccs1)S(=O)(=O)c1ccc(F)cc1 (stereo not drawn)	7.2% (inactive)
CN(C)c1nc(=Nc2cccc(Cl)c2)ss1	56.2% (active)
O=C(C1CCCO1)N1CCC(c2nc3ccccc3[nH]2)CC1 (stereo not drawn)	-5.3% (inactive)
Cc1ccc(-c2cc(C(=O)NCC3CCCO3)c3ccccc3n2)o1 (stereo not drawn)	-6% (inactive)
O=C(NC1(C(F)(F)F)NC(=O)N(C2CCCCC2)C1=O)c1ccco1 (stereo not drawn)	3.5% (inactive)
Cc1cccc(NC(=O)c2ccc([N+](=O)[O-])o2)c1	66.2% (active)
CN(C)CCCNC(=O)c1cc(C(=O)Cc2ccc(Cl)cc2)c[nH]1	2.2% (inactive)
Cc1ccc(-n2c(SCC(=O)Nc3ncc(Cl)cc3Cl)nc3ccccc32)cc1	61.4% (active)
CC(C)=C(NC(=O)c1ccccc1)C(=O)N/N=C(\C)c1ccccc1O	4% (inactive)
CN(NC(=O)c1ccccc1)c1nc2ccccc2nc1C(F)(F)F	-0.3% (inactive)
CN(CC(=O)O)S(=O)(=O)c1ccc2oc3ccccc3c2c1	-1.3% (inactive)
O=C1C(=O)N(CC2COc3ccccc3O2)c2ccccc21 (stereo not drawn)	65.8% (active)
CCCOc1ccc(C2=CSC3=NCCN23)cc1Cl	-2.6% (inactive)
CCOC(=O)c1csc(CCNC(=O)c2oc3c(Cl)cc(C)cc3c2C)n1	-2.4% (inactive)

Compound	inhibition
CCOc1ccc(NC(=O)CC(Cc2ccc(Cl)cc2)C(=O)O)cc1 (stereo not drawn)	5.3% (inactive)
CC(=O)NC1=NN(C(C)=O)C(C)(c2ccc(C)cc2)S1 (stereo not drawn)	-3.8% (inactive)
CCOC(=O)C1CCN(C(=O)/C=C/c2cc(OC)c(OC)c(OC)c2)CC1	-2.6% (inactive)
CC(C)OCCCNc1ncnc2c1[nH]c1ccc(F)cc12	31.5% (active)
C=CCc1ccccc1OCC(=O)N/N=C/c1ccccc1OCC	1.4% (inactive)
CCCCCCn1c(CN2CCCCC2)nc2c1c(=O)n(C)c(=O)n2C	-2.7% (inactive)
Cc1nc(Nc2ccccc2F)c2nnn(Cc3ccccc3Cl)c2n1	-5.6% (inactive)
CCc1c(C)nc2c(-c3ccccc3)c(C)nn2c1Nc1ccc(NC(C)=O)cc1	-10.5% (inactive)
COCCn1c(SCC(=O)Nc2nc(C)cs2)nnc1C(C)C	1.6% (inactive)
Cc1ccc(C)c(Cn2cnc3c(oc4ccccc43)c2=O)c1	19.8% (inactive)
COc1ccc(C)cc1-n1nnnc1SCc1nc2ccccc2c(=O)[nH]1	3.2% (inactive)
O=C(/C=C/Sc1ncn[nH]1)c1ccc(Cl)cc1	96.3% (active)
CC(=O)Nc1ccc(Nc2c3ccccc3nc3ccccc23)cc1	95.3% (active)
CCCc1c(C(=O)N/N=C(\C)CCc2ccc(OC)cc2)nnn1-c1nonc1N	1.1% (inactive)
COc1ccc(-c2cc(C(F)(F)F)nc(S(C)(=O)=O)n2)cc1OC	26.4% (active)
CCOc1ccc(Cn2nnc(C(=O)NCc3ccccc3)c2N)cc1	4.7% (inactive)
COc1cccc(CNC(=O)c2nnn(CC(=O)Nc3cc(Cl)ccc3C)c2N)c1	19.7% (inactive)
COc1ccc(Nc2cc(=O)oc3ccccc23)cc1	46.4% (active)
O=C(Cc1ccccc1)Nc1ccc(NC(=O)c2cccnc2)cc1	0.2% (inactive)
COc1cccc(C(=O)Nc2ccc(N3CCCC3)cc2)c1	24.2% (active)
Cc1ccc(-c2cc(=O)c3ccc(Cl)cc3[nH]2)cc1	0.6% (inactive)
Cc1cc(C)n2nc(C(=O)NC(C)(C)C)nc2n1	3.3% (inactive)
COc1ccccc1N1CCN(C(=O)c2cc(=O)c3cc(C)ccc3o2)CC1	17.9% (inactive)
CCOC(=O)/C=C/C(=O)OCC(=O)NC(c1ccccc1)c1ccccc1	50.9% (active)
CC(C)c1ccc(/C=C2\NC(=O)NC2=O)cc1	-2.7% (inactive)

Compound	inhibition
Cc1ccc(Nc2c3c(nc4ccccc24)CCC3)cc1	7.5% (inactive)
COc1cccc(-c2cc(C(=O)N3CCN(c4ccccc4OC)CC3)no2)c1	12.1% (inactive)
COc1ccccc1NC(=O)c1ccc(C)s1	34.8% (active)
O=c1c2c(-c3ccccc3)ccnc2[nH]n1-c1ccccc1	-0.7% (inactive)
COC1=C(N2CCOCC2)C(=O)c2ccccc2C1=O	-1.6% (inactive)
COc1cc2c(cc1OC)C(c1ccncc1)CC(=O)N2 (stereo not drawn)	1% (inactive)
NC(=O)c1oc2ccccc2c1NC(=O)CS(=O)(=O)c1ccccc1	6.1% (inactive)
COc1cccc(C(O)c2nc3ccccc3n2C)c1 (stereo not drawn)	-1% (inactive)
N#CCc1ccc(NC(=O)c2ccccc2C(=O)Nc2ccc(CC#N)cc2)cc1	-5.3% (inactive)
O=C(Nc1cccc2cccnc12)c1cccc(Cl)c1	7.6% (inactive)
CCOCCCNc1nc(-c2ccccc2)nc2ccccc12	-4% (inactive)
COc1ccc(N2CC(C(=O)N[C@@H](C)C(=O)N3CCCCC3)CC2=O)cc1 (stereo partly drawn)	4.5% (inactive)
O=S(=O)(NCCc1ccc(Cl)cc1)c1cccs1	6.4% (inactive)
COCCNC(=O)C(c1ccc(C)cc1)N(C(=O)CCC(=O)Nc1ccccn1)c1cccc(C)c1 (stereo not drawn)	7% (inactive)
COc1cccc(N2C(=O)CN(Cc3ccccc3)C2=S)c1	9.4% (inactive)
COc1ccccc1-c1nc(C#N)c(N2CCC(C(N)=O)CC2)o1	0.7% (inactive)
O=C(Nc1cccnc1Cl)c1cc(-c2ccccc2O)on1	-3.1% (inactive)
CCc1ccc(CN(C)C(=O)C2CCC(=O)N(Cc3cccc(OC)c3)C2)nc1 (stereo not drawn)	5.8% (inactive)
CCOC(=O)C(C(=O)OCC)C(C#N)c1ccccc1 (stereo not drawn)	3.7% (inactive)
Cc1cnc(C(=O)Oc2cccc(Cl)c2Cl)cn1	5.1% (inactive)
O=C(Cc1cccs1)Nc1ccc([N+](=O)[O-])cc1	-0.5% (inactive)
O=S(=O)(NC1CCCC1)c1ccc(-n2cnnn2)cc1	-0.4% (inactive)
CCC(C)N1CC(=O)N2Cc3[nH]c4ccccc4c3C[C@H]2C1=O (stereo partly drawn)	9.4% (inactive)
